Results as given in PubChem BioAssay (Tox21).
“And” between values parts separate entries of the source, which are not always exact repeats. Identical values can stand only once. Records with an inconclusive call do not appear. Where a call stands in place of a potency, no number is given. A structure can be active in one record and inactive in another. The source made the active and inactive calls. Calls follow the shape of the dose curve; as a rule, active = well fitted curve in the direction sought with a large enough effect in the repeat runs; inconclusive = weak or mixed curves; inactive = no such curve, though single readings can be large; an effect the other way counts as inactive or inconclusive.

How the values were obtained:
[1] = qHTS RealTime-Glo MT Cell Viability Assay in HEK293 cells - 40 hour (AID 1224874); settings: RealTime-Glo luminescence; max response: stronger effect = lower value; also: nearly all actives have a fitted effect of over 50% in size
Method in brief: (§1)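 Cells were seeded together with NanoLuc luciferase and a prosubstrate that viable cells reduce to a luciferase substrate. After a 5 h incubation at 37 C/5% CO2, compounds were added and luminescence was measured repeatedly during 40 h of treatment.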

[2] = A CellTox Green Cytotoxicity Assay to monitor cytotoxicity in HEK293 cells - 24 hour (AID 1224875); also: series mostly up to about 77 µM; nearly all actives have a fitted effect of over 45% in size
Method in brief: (§2)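 Nonlytic real-time cytotoxicity: HEK293 + CellTox Green reagent plated, 5 h preincubation, pintool compound addition (23 nL in DMSO), 37 C for 40 h, fluorescence measured at successive time points.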

[3] = A CellTox Green Cytotoxicity Assay to monitor cytotoxicity in HepG2 cells - 16 hour (AID 1224876); also: nearly all actives have a fitted effect of over 45% in size; also: potency is read from the fitted curve at half-maximal effect
Method in brief: (§3)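 Read-out is fluorescence of a cyanine dye excluded from live cells that stains DNA of dead HepG2 cells, with signal proportional to cytotoxicity. Plates were read at 0, 8, 16, 24, 32 and 40 h after compound addition.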

[4] = qHTS RealTime-Glo MT Cell Viability Assay in HepG2 cells - 32 hour (AID 1224877); also: nearly all actives have a fitted effect of over 55% in size
Method in brief: (§4)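 Compound treatment began 5 h after plating HepG2 cells (600/well) with NanoLuc luciferase and prosubstrate. Plates stayed at 37 C for 40 h; luminescence was captured at six time points, 0 h through 40 h.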

[5] = A CellTox Green Cytotoxicity Assay to monitor cytotoxicity in HepG2 cells - 24 hour (AID 1224878); also: nearly all actives have a fitted effect of over 45% in size; also: potency is read from the fitted curve at half-maximal effect
Method in brief: as §3

[6] = A CellTox Green Cytotoxicity Assay to monitor cytotoxicity in HepG2 cells - 40 hour (AID 1224879); also: nearly all actives have a fitted effect of over 40% in size; also: potency is read from the fitted curve at half-maximal effect
Method in brief: as §3

[7] = qHTS RealTime-Glo MT Cell Viability Assay in HEK293 cells - 0 hour (AID 1224880); also: top concentration of the series differs between compounds; nearly all actives have a fitted effect of over 45% in size
Method in brief: as §1

[8] = A CellTox Green Cytotoxicity Assay to monitor cytotoxicity in HEK293 cells - 32 hour (AID 1224881); also: nearly all actives have a fitted effect of over 40% in size
Method in brief: as §2

[9] = A CellTox Green Cytotoxicity Assay to monitor cytotoxicity in HepG2 cells - 0 hour (AID 1224882); also: nearly all actives have a fitted effect of over 35% in size
Method in brief: as §3

[10] = A CellTox Green Cytotoxicity Assay to monitor cytotoxicity in HepG2 cells - 32 hour (AID 1224883); also: nearly all actives have a fitted effect of over 50% in size; also: potency is read from the fitted curve at half-maximal effect
Method in brief: as §3

[11] = A CellTox Green Cytotoxicity Assay to monitor cytotoxicity in HEK293 cells - 8 hour (AID 1224884); also: nearly all actives have a fitted effect of over 35% in size
Method in brief: as §2

[12] = qHTS RealTime-Glo MT Cell Viability Assay in HepG2 cells - 16 hour (AID 1224885); also: nearly all actives have a fitted effect of over 50% in size
Method in brief: as §4

[13] = qHTS RealTime-Glo MT Cell Viability Assay in HEK293 cells - 24 hour (AID 1224886); also: top concentration of the series differs between compounds; nearly all actives have a fitted effect of over 50% in size
Method in brief: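 Quantitative high-throughput screen of the Tox21 10K library in HEK293: cells and RealTime-Glo reagents plated together, compound added at 5 h, luminescence monitored through 40 h at 37 C.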

[14] = qHTS RealTime-Glo MT Cell Viability Assay in HEK293 cells - 8 hour (AID 1224887)
Method in brief: as §1

[15] = qHTS RealTime-Glo MT Cell Viability Assay in HepG2 cells - 0 hour (AID 1224889); also: nearly all actives have a fitted effect of over 50% in size
Method in brief: as §4

[16] = A CellTox Green Cytotoxicity Assay to monitor cytotoxicity in HepG2 cells - 8 hour (AID 1224890); also: nearly all actives have a fitted effect of over 45% in size
Method in brief: as §3

[17] = qHTS assay to identify small molecule antagonists of the estrogen receptor alpha (ER-alpha) signaling pathway using the BG1 cell line in the presence of 0.1 nM 17-beta-estradiol - cell viability counter screen (AID 1259241); also: nearly all actives have a fitted effect of over 40% in size
Method in brief: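 Estradiol-stimulated (0.1 nM) VM7Luc4E2 cells exposed to compounds 22 hr; viability measured by fluorescence of cleaved CellTiter-Fluor substrate after 30 min.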

[18] = qHTS assay to identify small molecule antagonists of the androgen receptor (AR) signaling pathway using the MDA cell line in the presence of 0.5 nM R1881 - cell viability counter screen (AID 1259242); also: nearly all actives have a fitted effect of over 45% in size
Method in brief: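 Counter screen for cytotoxicity run in the same wells as the AR antagonist reporter screen: MDA-kb2 cells were treated 16 hr with test compounds and 0.5 nM R1881, then live-cell protease activity was measured by fluorescence.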

[19] = A CellTox Green Cytotoxicity Assay to monitor cytotoxicity in HEK293 cells - 16 hour (AID 1224888); also: nearly all actives have a fitted effect of over 35% in size
Method in brief: as §2

Compound	max response [1]	Potency [2]	Potency [3]	outcome [4]	Potency [5]	Potency [6]	Potency [7]	Potency [8]	outcome [9]	Potency [10]	outcome [11]	outcome [12]	Potency [13]	Potency [14]	Potency [15]	Potency [16]	Potency [17]	outcome [18]	outcome [19]
C/C=C1/CC2C=CC1C2 (stereo not given)	4% (inactive) and 6.36% (inactive)	inactive	inactive	inactive	inactive	inactive	inactive	inactive	inactive	inactive	inactive	inactive	inactive	inactive	inactive	inactive	inactive		
COc1ccc(NC(C)=O)cc1N	6.82% (inactive) and 6.45% (inactive)	inactive	inactive and 21.9 µM (active)	inactive	inactive and 49 µM (active)	inactive and 43.6 µM (active)	inactive	inactive	inactive	inactive and 43.6 µM (active)	inactive	inactive	inactive	inactive	inactive	inactive	inactive	inactive	
O=c1[nH]c(=O)n([C@H]2CCCO2)cc1F	-9.43% (inactive) and 1.8% (inactive)	inactive	inactive	inactive	inactive	inactive	inactive	inactive	inactive	inactive	inactive	inactive	inactive	inactive	inactive	inactive			
Cc1cccc(O)c1	3.75% (inactive) and 3.48% (inactive)	inactive	inactive	inactive	inactive	inactive	inactive	inactive	inactive	inactive	inactive	inactive	inactive	inactive	inactive	inactive			
CC(=O)CC(=O)Nc1ccccc1	-1.61% (inactive) and 1.86% (inactive)	inactive	inactive	inactive	inactive	inactive	inactive	inactive	inactive	inactive	inactive	inactive	inactive	inactive	inactive	inactive		inactive	
CCCCC(CC)COC(=O)C(C#N)=C(c1ccccc1)c1ccccc1 (stereo not given)	-27.4% (inactive)	inactive	inactive	inactive	inactive	inactive	inactive	inactive	inactive	inactive	inactive	inactive	inactive	inactive	inactive	inactive	inactive	inactive	
CC(=O)OCC(=O)[C@@]12N=C(C)O[C@@H]1C[C@H]1[C@@H]3CCC4=CC(=O)C=C[C@]4(C)[C@H]3[C@@H](O)C[C@@]12C	-2.48% (inactive) and 0.51% (inactive)	inactive	inactive	inactive	inactive	inactive	inactive	inactive	inactive	inactive	inactive	inactive	inactive	inactive	inactive	inactive	inactive		
Oc1cccc2ccccc12	-13.2% (inactive) and -5.72% (inactive)	inactive	inactive	inactive	inactive	inactive	inactive	inactive	inactive	inactive	inactive	inactive	inactive	inactive	inactive	inactive		inactive	
O=C(O)c1ccc(C(=O)O)cc1	-0.318% (inactive) and 3.28% (inactive)	inactive	inactive		inactive	inactive and 15.5 µM (active)	inactive	inactive	inactive	inactive	inactive	inactive	inactive	inactive	inactive	inactive			inactive
CCCCCC(N)=O	0.824% (inactive) and 2.09% (inactive)	inactive	inactive		inactive	inactive	inactive	inactive	inactive	inactive	inactive	inactive	inactive	inactive	inactive	inactive			inactive
O=c1[nH]nnc2ccccc12	2.18% (inactive) and -25.5% (inactive)	inactive	inactive	inactive	inactive	inactive	inactive	inactive	inactive	inactive	inactive	inactive	inactive	inactive	inactive	inactive	inactive	inactive	
O=S1(=O)CC=CC1	-4.83% (inactive) and 3.43% (inactive)	inactive	inactive	inactive	inactive	inactive	inactive	inactive	inactive	inactive	inactive	inactive	inactive	inactive	inactive	inactive		inactive	inactive
CC(=O)CC(=O)Nc1ccccc1C	-0.0445% (inactive) and -13.2% (inactive)	inactive	inactive		inactive	inactive	inactive	inactive	inactive	inactive	inactive	inactive	inactive	inactive	inactive	inactive	inactive		inactive
Cc1ccc(S(N)(=O)=O)cc1	1.64% (inactive)	inactive	inactive	inactive	inactive	inactive	inactive	inactive	inactive	inactive	inactive	inactive	inactive	inactive	inactive	inactive		inactive	
O=C(Oc1ccccc1)c1ccccc1	-9.85% (inactive) and 1.19% (inactive)	inactive	inactive	inactive	inactive	inactive	inactive	inactive	inactive	inactive	inactive	inactive	inactive	inactive	inactive	inactive		inactive	
